Source: PubChem BioAssay AID2315 (National Center for Advancing Translational Sciences (NCATS), 2010)
The whole screen tested about 290,000 compounds, of which about 27,000 (9.3%) were called active. No stated cut-off is given here; in the data, active means inhibition mostly above about 28% (no sharp cut-off); inactive means mostly below about 43%. The full list was thinned out, with actives kept by preference.

Assay: A qHTS for Small Molecule Inhibitors of Shiga Toxin; further: 0% is about no effect
Settings: Vero cells, Shiga toxin protein synthesis inhibition reporter; at 38.7 µM, stronger effect = higher value

| Compound | inhibition |
| --- | --- |
| COc1ccc(S(=O)(=O)N2CCCC(C(=O)Nc3ccc(NC(=O)c4ccccn4)cc3)C2)cc1 (centres undefined) | 63.5% (active) |
| Cc1cc(S(=O)(=O)N2CCOCC2)ccc1OCC(=O)N1CCOCC1 | 26.1% (inactive) |
| CCOc1cc(/C=C/c2nc3ccccc3c(=O)[nH]2)cc(Br)c1OC | 31.4% (inactive) |
| COc1ccccc1N1CCN(C(=O)c2cn(-c3ccccc3)nc2-c2cccnc2)CC1 | 39.2% (active) |
| CC(=O)c1ccc(N2CCN(C(=O)c3ccc4nc[nH]c4c3)CC2)cc1 | 29.9% (active) |
| COc1ccc(N2CCN(C(=O)Cn3cnc4sc(C)c(S(=O)(=O)N5CCOCC5)c4c3=O)CC2)cc1 | -21.2% (inactive) |
| Cc1ccc(Nc2nc(Cl)c(C=O)s2)cc1 | 39.5% (active) |
| Cc1ccc(SCCC(=O)Nc2cc(C)on2)cc1 | -4.4% (inactive) |
| COc1ccc(C(=O)Nc2sc(C)c(C)c2CN2CCOCC2)cc1 | 82.5% (active) |
| CCCc1ccc(OCC(O)CN2CCN(CCO)CC2)cc1 (centres undefined) | -3.37% (inactive) |
| COc1ccc(CCNC(=O)CCc2cn(C)c3ccccc23)c(OC)c1 | -3.65% (inactive) |
| Cn1c(=O)n(C)c2cc(C(=O)Nc3ccc(Br)cc3)ccc21 | -10.4% (inactive) |
| Cc1ccc2c(c1)C(c1ccccc1)N(C(=O)c1ccc(F)cc1)CC(=O)N2 (centres undefined) | -4.25% (inactive) |
| COc1ccc(N(CC(=O)NCCSCc2cccc(Cl)c2)S(C)(=O)=O)cc1 | -2.69% (inactive) |
| O=C(CN1C(=O)c2ccccc2C1=O)NCc1ccc(C(=O)O)cc1 | 5.13% (inactive) |
| COc1ccc(S(=O)(=O)NC(C)C(=O)N2CCCCCC2)cc1 (centres undefined) | -16.1% (inactive) |
| C=Cn1cc[n+](CC(=O)c2ccc(OC)c(OC)c2)c1 | -7.58% (inactive) |
| O=c1[nH]c(SCc2ccccc2)nnc1-c1ccccc1 | 36.4% (active) |
| Cc1ccc(S(=O)(=O)N(C)CC(=O)NCCc2c[nH]c3ccccc23)cc1 | -2.21% (inactive) |
| CCOC(=O)C1CCCN(C(=O)c2cncc(Br)c2)C1 (centres undefined) | -10.3% (inactive) |
| O=C(O)CSc1nnc(-c2ccc3c(c2)OCO3)n1-c1ccccc1 | 37% (inactive) |
| COc1cc2c(cc1OC)/C(=C/C(=O)c1ccc(NC(C)=O)cc1)NCC2 | -6.51% (inactive) |
| CC(=O)OCc1cc2cc(C)ccc2[nH]c1=O | -8.28% (inactive) |
| OCc1ccc(OCCCOc2cccc3cccnc23)cc1 | 31.7% (inactive) |

| Compound | inhibition |
| --- | --- |
| Cc1cccc(C)c1NC(=S)N1CCCCCC1 | -6.49% (inactive) |
| CN1CCN(C(=O)C(=O)c2cn(CC(=O)N3CCCC3)c3ccccc23)CC1 | -13% (inactive) |
| Cc1nn(-c2ccc([N+](=O)[O-])cc2)c(N)c1-c1ccccc1 | 86.7% (active) |
| Cc1csc(NC(=O)CSc2nc(=O)cc(N)n2-c2ccc(F)cc2)n1 | -2.89% (inactive) |
| O=c1[nH]cccc1-c1nc2ccccc2n1Cc1ccc(Cl)cc1 | -20.4% (inactive) |
| CC[C@]1(c2ccccc2OC)C(=O)N(C(=O)OC)N1C(=O)OC | 35.6% (active) |
| Cc1ccc(OCC(=O)Nn2cnc3ccccc32)cc1 | -4.5% (inactive) |
| CC1CCN(C(=O)CCNC(=O)c2ccccc2)CC1 | 43.4% (active) |
| COC(=O)c1cc(S(=O)(=O)NCC2CCN(Cc3ccc(Cl)cc3)CC2)cn1C | -0.168% (inactive) |
| Cc1ccc(S(=O)(=O)N2CCN(C)CC2)cc1C(=O)NC1CCCCC1 | -5.78% (inactive) |
| Cc1nn2c(NCCN(C)C)c3c(nc2c1-c1ccccc1)CCC3 | -1.35% (inactive) |
| CCCCN(CCCC)CCCNC(=O)CN1C(=O)COc2ccc(S(=O)(=O)N3CCC(C)CC3)cc21 | -6.42% (inactive) |
| Cc1ccc2c(c1)N(CC(=O)N1CCC(C)CC1)C(=O)c1cccnc1O2 | 9.85% (inactive) |
| Cc1ccc(/C=C2\CCn3c2nc2cc(C(=O)O)ccc2c3=O)c(C)c1 | -4.26% (inactive) |
| CCOc1ccc(NC(=O)C(C)N2C(=O)c3ccccc3C2=O)cc1 (centres undefined) | -15.9% (inactive) |
| Cc1nn(-c2ccccc2)c(C)c1NC(=O)CCl | 16.7% (inactive) |
| COC(=O)c1ccc2c(C(C)(C)O)c(C(C)(C)O)[nH]c2c1 | 25.7% (active) |
| CCN(CC)CCN(C(=O)c1ccc(N2C(=O)CCC2=O)cc1)c1nc2cc3c(cc2s1)OCO3 | 29.6% (inactive) |
| CCNC(=S)NNC(=O)Cc1ccccc1 | -8.55% (inactive) |
| COc1cc(/C=N/Nc2nc3ccccc3s2)ccc1O | 62.5% (active) |
| O=C(/C=C\NCC(=O)c1ccccc1)c1ccccc1 | 17.6% (inactive) |
| O=C(Oc1ccc2c(c1)CCC2)N1CCOCC1 | 97.3% (active) |
| O=C(CCC1CCCN(C(=O)Cc2ccc(F)cc2)C1)N1CCN(c2ccccn2)CC1 (centres undefined) | -2.14% (inactive) |
| COC(=O)Cc1ccc(Oc2ncc(C(F)(F)F)cc2Cl)cc1 | 26.3% (inactive) |

| Compound | inhibition |
| --- | --- |
| Nc1ccccc1C(=O)NC1CCCCNC1=O (centres undefined) | 2.5% (inactive) |
| CCOC(=O)C1CCN(S(=O)(=O)c2ccc3c(c2)N(C(C)=O)CCO3)CC1 | 15.1% (inactive) |
| Cc1nn(CC(=O)Nc2ccc3c(c2)OCO3)c(C)c1[N+](=O)[O-] | -8.73% (inactive) |
| CN(CC(=O)NCc1ccc(Cl)cc1)S(=O)(=O)c1cccs1 | 45.6% (inactive) |
| Cc1c(Cl)cccc1NC(=S)NCC(O)c1ccccc1 (centres undefined) | 8.12% (inactive) |
| CN(CC(=O)Nc1ccccc1C(F)(F)F)C(=O)Cc1ccccc1F | 16.3% (inactive) |
| COC(=O)c1ccc(NC(=O)Nc2ccc(C)cc2)cc1 | 46% (active) |
| CCCc1cc(=O)oc2cc(OCC(=O)Nc3ccc(CN4CCOCC4)cc3)c(Cl)cc12 | -1.59% (inactive) |
| COC(=O)c1ccc(OC(=O)c2nn(C)cc2Cl)c(OC)c1 | 8.13% (inactive) |
| CSc1ccccc1-c1nnc(-c2ccc(Cl)cc2)o1 | 0% (active) |
| CC(CCc1ccccc1)NC(=O)c1cnc(Cl)c(Cl)c1 (centres undefined) | 3.47% (inactive) |
| CCOc1cc(-c2noc(CCCC(=O)NC3CCCCC3)n2)ccc1OC | -9.28% (inactive) |
| O=C(CN1CCN(c2ccc(Cl)cc2)CC1)N1CCCC1 | -2.98% (inactive) |
| O=C(Nc1cccc2ccccc12)c1onc2c1CCCC2 | 80.7% (active) |
| CCOc1ccc(N(CC(=O)Nc2ccccc2F)S(=O)(=O)c2c(C)[nH]c(=O)[nH]c2=O)cc1 | -4.99% (inactive) |
| COc1ccccc1C(=O)CSc1cccc[n+]1[O-] | -1.48% (inactive) |
| O=C(NCN1CCN(CCO)CC1)c1cnccn1 | 13% (inactive) |
| COc1ccc(Cl)cc1CSc1ncn[nH]1 | 4.03% (inactive) |
| O=C(Nc1cccnc1)c1cc([N+](=O)[O-])ccc1Cl | -2.48% (inactive) |
| CC(C)[C@H](NC(=O)N1CC(=O)Nc2ccccc21)C(=O)N[C@@H](Cc1c[nH]c2ccccc12)C(=O)O | -8.09% (inactive) |
| COc1ccc(C(=O)NCCCN2CCOCC2)cc1Br | -13.5% (inactive) |
| CCCC(=O)Nc1nc2ccc(NC(=O)c3cccnc3)cc2s1 | 89.7% (inactive) |
| C#CCSc1nnc(-c2sc3ccccc3c2Cl)o1 | 89.1% (active) |
| CCn1c(SCC(=O)Nc2ccc3c(c2)OCCO3)nnc1C(C)C | 23.4% (inactive) |

| Compound | inhibition |
| --- | --- |
| COc1ccc(CN2CCN(Cc3ccc(OC)c(OC)c3OC)CC2)cc1 | -4.07% (inactive) |
| COc1nnc(-c2ccc(C)c(S(=O)(=O)N(C)C)c2)c2ccccc12 | 22.7% (inactive) |
| O=C(Nc1ccncc1)c1ccccc1[N+](=O)[O-] | 5.85% (inactive) |
| CC(NC(=O)c1ccc(N2CCNCC2)c([N+](=O)[O-])c1)C12CC3CC(CC(C3)C1)C2 (centres undefined) | -0.798% (inactive) |
| COc1ccccc1N1CCN(S(=O)(=O)CCNC(=O)c2ccc(OC(C)C)cc2)CC1 | -4.39% (inactive) |
| Cc1cc(Cl)ccc1OCCCC(=O)NCc1ccncc1 | 14.6% (inactive) |
| COc1ccccc1-n1c(C)nc2cc(C(=O)NCc3ccc4c(c3)OCO4)ccc21 | 11.2% (inactive) |
| O=C(/C=C/c1ccc(F)cc1)NCCNC(=O)/C=C/c1ccc(F)cc1 | -7.35% (inactive) |
| Cc1ccc(Cn2nnc3c(=O)[nH]c(C4CCN(S(=O)(=O)/C=C/c5ccccc5)CC4)nc32)cc1 | -13.7% (inactive) |
| Cc1sc2nc(SCCO)n(-c3ccccc3)c(=O)c2c1C | -3.85% (inactive) |
| O=S(=O)(O)c1nc2ccccc2n1Cc1ccc(Cl)cc1Cl | -6.41% (inactive) |
| CC(=O)n1c(C=Nc2ccccc2)c(O)c2ccccc21 | 49.2% (active) |
| CC(C)c1ccc(-c2noc(C3CCCN(S(C)(=O)=O)C3)n2)cc1 (centres undefined) | 64.2% (active) |
| COc1cc(CNc2ncn[nH]2)ccc1OCc1ccccc1C | 67.9% (active) |
| Cc1cccc(C(=O)Nc2ccc(C(=O)N/N=C/c3cccc(C)n3)cc2)c1 | 3.17% (inactive) |
| COc1ccc(C2=NOC(COC(=O)c3ccc4ccccc4n3)C2)cc1 (centres undefined) | 22.8% (inactive) |
| C/C(=N/NC(=O)c1ccc(NC(=O)c2ccc(F)cc2)cc1)c1ccccc1 | 30% (inactive) |
| C[C@@H](NC(=O)[C@@H]1Cc2ccccc2CN1)C(=O)NC1CCCC1 | -1.81% (inactive) |
| CN(CC(=O)Nc1ccc(F)cc1)C(=O)c1ccc(-c2ccc(Cl)cc2)o1 | 5.28% (inactive) |
| CCN(CC)S(=O)(=O)c1ccc(N2CCN(C)CC2)c(NC(=O)Nc2ccccc2F)c1 | 19.8% (inactive) |
| Cc1ccccc1CSCC(=O)NC(=O)NC(C)(C)C | 11% (inactive) |
| O=C(Cc1c(Cl)cccc1Cl)NC1CC1 | -3.23% (inactive) |
